The nature of assay [1]: ATG_GLI_CIS: Attagene CIS-FACTORIAL HepG2 Assay for human Zinc Finger Protein GLI1 (AID 2282945). To be noted: HepG2, Attagene cis-factorial reporter mRNA, GLI element; actives raise or lower the signal. Put shortly:
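Bidirectional curve fits relative to DMSO, using reporter mRNA levels from RT-PCR plus capillary electrophoresis. Cells were HepG2 transiently carrying cis-regulated reporter constructs, harvested 24 h after dosing.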

The target in assay [2] is Bile acid receptor (Homo sapiens) (UniProt Q96RI1). Kind of assay: ATG_IR1_CIS: Attagene CIS-FACTORIAL HepG2 Assay for human Nuclear Receptor Subfamily 1 Group H Member 4 (NR1H4), IR1 submotif (AID 2282946). To be noted: IR1 reporter transcription, actives raise or lower the signal. In outline:
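Cells (human HepG2) carry transiently transfected cis-promoter reporter transcription units. Compounds are incubated 24 h, total RNA is reverse-transcribed and amplified, and labelled fragments are resolved by capillary electrophoresis. Curves use DMSO as baseline.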

The nature of assay [3]: ATG_GRE_CIS: Attagene CIS-FACTORIAL HepG2 Assay for human Glucocorticoid Response Elements (GRE) (AID 2282947). As to conditions: HepG2 GRE cis-reporter, Attagene multiplex mRNA; actives raise or lower the signal. Put shortly: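 Transient MRTU transfection of human HepG2 liver cells; cis-regulated reporters report endogenous factors. 24 h dosing → RNA isolation → RT-PCR → 6-FAM primer extension → HpaI cut → CE fragment analysis. Bidirectional fit, DMSO negative control.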

Assay [4] is described as follows: ATG_ISRE_CIS: Attagene CIS-FACTORIAL HepG2 Assay for human Interferon Regulatory Factor 1 (IRF1) binding to an Interferon-Stimulated Response Element (ISRE) (AID 2282948). As to conditions: HepG2 ISRE cis-reporter (Attagene), mRNA transcription readout; actives raise or lower the signal. Put shortly: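 Quantitation relies on labelled RT-PCR fragments separated by capillary electrophoresis. Human HepG2 cells bearing cis-promoter reporter constructs were treated 24 h; DMSO served as baseline for bidirectional fitting.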

The nature of assay [5]: ATG_M_32_CIS: Attagene CIS-FACTORIAL HepG2 Assay for M32 Transcription Factor (Internal Marker) (AID 2282949).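 Further: background control marker of the multiplexed CIS panel rather than a real target.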 As to conditions: HepG2 Attagene cis-factorial M32 reporter, mRNA; actives raise or lower the signal. Put shortly:
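Fluorescent capillary electrophoresis peaks of HpaI-digested, FAM-labelled RT-PCR reporter products give the signal. Source: transiently transfected human liver HepG2 cells, 24 h after chemical dosing; bidirectional fitting against DMSO.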

The nature of assay [6]: ATG_M_06_CIS: Attagene CIS-FACTORIAL HepG2 Assay for M06 Transcription Factor (Internal Marker) (AID 2282950). To be noted: HepG2 Attagene CIS-FACTORIAL M06 internal marker reporter; actives raise or lower the signal. In outline: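 Serves as a background control readout. Transfected HepG2 exposed to compounds for 24 h, then reporter transcripts quantified by fluorescent RT-PCR and capillary electrophoresis. Both directions fitted against DMSO baseline.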

Assay [7] concerns the target Hypoxia-inducible factor 1-alpha (Homo sapiens) (UniProt Q16665). Kind of assay: ATG_HIF1a_CIS: Attagene CIS-FACTORIAL HepG2 Assay for human Hypoxia Inducible Factor 1 (HIF1A) (AID 2282951). To be noted: HepG2 Attagene cis-factorial HIF1a reporter transcription; actives raise or lower the signal. Put shortly: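 Endogenous-TF cis reporter readout, human HepG2 cells, 24 h incubation; mRNA detected via RT-PCR and capillary electrophoresis fluorescence; DMSO-normalised bidirectional fitting.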

The target in assay [8] is Hepatocyte nuclear factor 6 (Homo sapiens) (UniProt Q9UBC0). The experiment in a line: ATG_HNF6_CIS: Attagene CIS-FACTORIAL HepG2 Assay for human Hepatocyte Nuclear Factor 6 (HNF6) (AID 2282952). To be noted: HepG2 Attagene cis-factorial HNF6 reporter transcription; actives raise or lower the signal. In outline:
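Reporter mRNA induction or loss in HepG2 after 24 h exposure; transient cis-MRTU transfection; fragments quantified by capillary electrophoresis; bidirectional analysis, DMSO as negative control.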

Assay [9] has as its target Heat shock factor protein 1 (Homo sapiens) (UniProt Q00613). The experiment in a line: ATG_HSE_CIS: Attagene CIS-FACTORIAL HepG2 Assay for human Heat Shock Transcription Factor 1 (HSE) (AID 2282953). To be noted: HepG2 HSE cis-reporter, Attagene RNA transcription; actives raise or lower the signal. Put shortly: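 Endogenous transcription factor activity in transiently transfected HepG2, read as reporter mRNA by RT-PCR with fluorescent capillary electrophoresis after 24 h. Gain or loss of signal fitted versus DMSO baseline.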

Assay [10] is described as follows: ATG_MRE_CIS: Attagene CIS-FACTORIAL HepG2 Assay for human Metal Responsive Element (MRE) (AID 2282954). As to conditions: HepG2 MRE cis-reporter transcription, Attagene multiplex; actives raise or lower the signal. In outline:
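Transient MRTU transfection of HepG2 (FuGene 6); 24 h dosing; total RNA → oligo(dT) RT, PCR, 6-FAM primer extension, HpaI cut, CE. Bidirectional fit vs DMSO.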

The nature of assay [11]: ATG_PBREM_CIS: Attagene CIS-FACTORIAL HepG2 Assay for human Phenobarbital-responsive Enhancer Module (PBREM) (AID 2282955). As to conditions: HepG2 PBREM cis-reporter, Attagene multiplexed transcription; actives raise or lower the signal. Put shortly: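 Readout: reporter mRNA, fluorescent RT-PCR fragments separated by capillary electrophoresis. System: HepG2 transiently transfected with cis-regulated reporter units. Exposure: 24 h. Analysis: bidirectional, DMSO baseline.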

In assay [12] the target is Paired box protein Pax-6 (Homo sapiens) (UniProt P26367). Kind of assay: ATG_Pax6_CIS: Attagene CIS-FACTORIAL HepG2 Assay for human Paired Box 6 (PAX6) (AID 2282956). To be noted: HepG2 CIS-FACTORIAL PAX6 reporter transcription, RNA readout; actives raise or lower the signal. In outline:
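After twenty-four hours of chemical exposure, transfected HepG2 cells are harvested for RNA. Cis-promoter reporter transcripts are amplified, fluorescently labelled and sized by capillary electrophoresis, with gain and loss of signal scored against DMSO.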

Assay [13] is described as follows: ATG_PXRE_CIS: Attagene CIS-FACTORIAL HepG2 Assay for human Pregnane X Receptor Element (PXRE) (AID 2282957). To be noted: HepG2 Attagene CIS-FACTORIAL PXRE reporter, mRNA; actives raise or lower the signal. In outline:
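Transiently transfected HepG2 cells were dosed and incubated for 24 h. RNA was then isolated, DNase-treated, reverse-transcribed and reporter sequences amplified. Labeled, HpaI-digested fragments were quantified by capillary electrophoresis against DMSO.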

A short description of assay [14]: ATG_PPRE_CIS: Attagene CIS-FACTORIAL HepG2 Assay for human Peroxisome Proliferator-activated Response Element (PPRE) (AID 2282958). To be noted: HepG2 PPRE cis-element reporter, Attagene transcription factor profiling; actives raise or lower the signal. Put shortly: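 After human HepG2 hepatoma cells were transiently transfected with cis-promoter reporter constructs, they were exposed to test chemicals for 24 hours. Reporter RNA was then reverse-transcribed, PCR-amplified, FAM-labeled, HpaI-digested and quantified by capillary electrophoresis.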

A short description of assay [15]: ATG_Sox_CIS: Attagene CIS-FACTORIAL HepG2 Assay for human SRY-box transcription factor (SOX) (AID 2282960). As to conditions: HepG2 Attagene cis-factorial SOX reporter, mRNA; actives raise or lower the signal. In outline: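 Using transiently transfected HepG2 cells, reporter transcription driven by cis elements was assessed 24 h after dosing. Signal was fluorescence of capillary-separated RT-PCR products, with DMSO defining baseline activity.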

Assay [16] concerns the target Transcription factor Sp1 (Homo sapiens) (UniProt P08047). Kind of assay: ATG_Sp1_CIS: Attagene CIS-FACTORIAL HepG2 Assay for human Specificity Protein 1 (Sp1) (AID 2282961). To be noted: HepG2 Sp1 cis-reporter transcription, actives raise or lower the signal. In outline: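 After transient transfection of HepG2 cells with cis-promoter reporter units and 24 h chemical treatment, reporter transcripts were quantified by RT-PCR and capillary electrophoresis fluorescence. Gain- and loss-of-signal fitted against DMSO.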

The target in assay [17] is Signal transducer and activator of transcription 3 (Homo sapiens) (UniProt P40763). Kind of assay: ATG_STAT3_CIS: Attagene CIS-FACTORIAL HepG2 Assay for human Signal Transducer and Activator of Transcription 3 (STAT3) (AID 2282963). To be noted: HepG2, Attagene cis-factorial STAT3 reporter transcription; actives raise or lower the signal. Put shortly: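 Endogenous STAT3-responsive cis-element activity was read in transiently transfected HepG2 cells after 24 h treatment. Reporter transcripts were quantified via RT-PCR and capillary electrophoresis, with DMSO as negative control and bidirectional curve fitting.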
Signal transducer and activator of transcription 3 (Homo sapiens), sequence (P40763 whole entry, looked up): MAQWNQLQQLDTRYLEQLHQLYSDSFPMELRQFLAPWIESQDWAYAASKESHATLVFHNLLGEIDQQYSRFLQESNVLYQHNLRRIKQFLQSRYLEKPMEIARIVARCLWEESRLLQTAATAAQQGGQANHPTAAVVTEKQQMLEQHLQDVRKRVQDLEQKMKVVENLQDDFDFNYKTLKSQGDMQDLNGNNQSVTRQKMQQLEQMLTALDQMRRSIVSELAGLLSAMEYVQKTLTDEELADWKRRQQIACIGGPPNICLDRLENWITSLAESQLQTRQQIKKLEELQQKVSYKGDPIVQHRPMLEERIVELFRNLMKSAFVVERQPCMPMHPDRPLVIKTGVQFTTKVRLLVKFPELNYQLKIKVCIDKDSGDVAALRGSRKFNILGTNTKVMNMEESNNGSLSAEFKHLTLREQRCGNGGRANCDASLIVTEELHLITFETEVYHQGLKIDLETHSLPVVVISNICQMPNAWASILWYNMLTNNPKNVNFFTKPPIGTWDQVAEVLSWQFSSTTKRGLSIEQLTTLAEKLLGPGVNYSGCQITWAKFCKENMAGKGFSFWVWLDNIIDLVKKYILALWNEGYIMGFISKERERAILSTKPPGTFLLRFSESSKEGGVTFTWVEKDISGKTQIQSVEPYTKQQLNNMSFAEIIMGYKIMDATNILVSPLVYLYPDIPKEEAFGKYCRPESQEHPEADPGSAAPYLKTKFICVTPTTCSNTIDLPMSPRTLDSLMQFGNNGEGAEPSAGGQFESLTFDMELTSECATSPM

The nature of assay [18]: ATG_TA_CIS: Attagene CIS-FACTORIAL HepG2 Assay for human TA Basal Promoter (AID 2282964). To be noted: HepG2 Attagene CIS-factorial TA basal promoter reporter; actives raise or lower the signal. Put shortly:
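Background-control readout: TA basal promoter reporter mRNA, fitted in both directions relative to DMSO. Measured by RT-PCR and capillary electrophoresis 24 hours after treating HepG2 human liver cells transiently carrying multiplexed cis-regulated reporter constructs.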

Assay [19] in a line: ATG_RORE_CIS: Attagene CIS-FACTORIAL HepG2 Assay for human RAR-related Orphan Receptor Element (RORE) (AID 2282959). As to conditions: HepG2 Attagene cis-factorial RORE reporter, mRNA; actives raise or lower the signal. Put shortly: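 Measured here: transcript induction of a cis-regulated reporter in HepG2 cells transiently transfected via FuGene 6. After 24 h, RNA was processed by RT-PCR and fluorescent capillary electrophoresis; DMSO defined baseline activity.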

A short description of assay [20]: ATG_SREBP_CIS: Attagene CIS-FACTORIAL HepG2 Assay for human Sterol Regulatory Element Binding (SREBP) (AID 2282962). As to conditions: HepG2 Attagene cis-factorial SREBP reporter, mRNA; actives raise or lower the signal. Put shortly:
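Twenty-four hours after chemical dosing of transfected HepG2 cultures, reporter RNA was converted to cDNA, amplified, end-labelled with 6-FAM and resolved by capillary electrophoresis. Responses were fitted relative to DMSO.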

Activity calls are given as the source filed them. How the source made its calls: active means hit-call score of the fitted dose curve at least 0.9, where 1 is the maximum; inactive means score below 0.9.

Paired box protein Pax-6 (Homo sapiens), sequence (P26367 whole entry, looked up): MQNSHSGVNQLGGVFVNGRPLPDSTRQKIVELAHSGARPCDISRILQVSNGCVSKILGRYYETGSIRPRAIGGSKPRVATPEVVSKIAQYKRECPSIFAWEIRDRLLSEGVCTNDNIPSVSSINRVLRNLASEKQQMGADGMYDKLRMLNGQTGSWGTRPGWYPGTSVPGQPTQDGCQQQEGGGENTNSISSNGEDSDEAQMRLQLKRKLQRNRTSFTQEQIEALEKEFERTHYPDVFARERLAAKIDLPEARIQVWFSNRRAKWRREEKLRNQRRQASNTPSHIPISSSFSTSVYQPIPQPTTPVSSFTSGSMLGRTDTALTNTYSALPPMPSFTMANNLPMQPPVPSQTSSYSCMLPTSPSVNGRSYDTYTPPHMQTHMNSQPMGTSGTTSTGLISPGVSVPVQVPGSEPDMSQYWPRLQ
Hepatocyte nuclear factor 6 (Homo sapiens), sequence (Q9UBC0 whole entry, looked up, the tested form may be a part): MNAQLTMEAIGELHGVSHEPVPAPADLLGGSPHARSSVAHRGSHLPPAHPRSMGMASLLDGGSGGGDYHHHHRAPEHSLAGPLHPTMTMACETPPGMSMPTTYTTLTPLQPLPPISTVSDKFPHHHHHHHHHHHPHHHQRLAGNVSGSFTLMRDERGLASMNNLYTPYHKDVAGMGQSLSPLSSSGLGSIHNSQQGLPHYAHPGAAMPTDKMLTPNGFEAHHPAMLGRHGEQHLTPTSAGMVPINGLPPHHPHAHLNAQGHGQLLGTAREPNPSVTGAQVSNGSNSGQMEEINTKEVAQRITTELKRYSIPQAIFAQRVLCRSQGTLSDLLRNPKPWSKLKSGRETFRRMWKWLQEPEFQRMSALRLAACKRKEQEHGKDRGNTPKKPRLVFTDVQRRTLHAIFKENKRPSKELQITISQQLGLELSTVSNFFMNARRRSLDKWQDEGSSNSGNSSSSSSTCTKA
Bile acid receptor (Homo sapiens), sequence (Q96RI1 whole entry, looked up, the tested form may be a part): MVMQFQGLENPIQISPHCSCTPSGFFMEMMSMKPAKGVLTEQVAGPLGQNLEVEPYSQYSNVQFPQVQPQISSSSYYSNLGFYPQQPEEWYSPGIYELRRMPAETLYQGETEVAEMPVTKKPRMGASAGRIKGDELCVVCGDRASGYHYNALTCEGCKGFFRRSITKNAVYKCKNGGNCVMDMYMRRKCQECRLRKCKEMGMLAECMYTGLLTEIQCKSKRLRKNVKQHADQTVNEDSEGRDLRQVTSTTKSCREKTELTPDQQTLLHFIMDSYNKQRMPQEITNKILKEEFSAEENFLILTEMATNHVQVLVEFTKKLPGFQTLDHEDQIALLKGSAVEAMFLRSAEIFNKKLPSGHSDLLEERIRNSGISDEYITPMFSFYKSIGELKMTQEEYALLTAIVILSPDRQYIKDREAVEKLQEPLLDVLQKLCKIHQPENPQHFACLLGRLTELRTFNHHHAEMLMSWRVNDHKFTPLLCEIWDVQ
Heat shock factor protein 1 (Homo sapiens), sequence (Q00613 whole entry, looked up): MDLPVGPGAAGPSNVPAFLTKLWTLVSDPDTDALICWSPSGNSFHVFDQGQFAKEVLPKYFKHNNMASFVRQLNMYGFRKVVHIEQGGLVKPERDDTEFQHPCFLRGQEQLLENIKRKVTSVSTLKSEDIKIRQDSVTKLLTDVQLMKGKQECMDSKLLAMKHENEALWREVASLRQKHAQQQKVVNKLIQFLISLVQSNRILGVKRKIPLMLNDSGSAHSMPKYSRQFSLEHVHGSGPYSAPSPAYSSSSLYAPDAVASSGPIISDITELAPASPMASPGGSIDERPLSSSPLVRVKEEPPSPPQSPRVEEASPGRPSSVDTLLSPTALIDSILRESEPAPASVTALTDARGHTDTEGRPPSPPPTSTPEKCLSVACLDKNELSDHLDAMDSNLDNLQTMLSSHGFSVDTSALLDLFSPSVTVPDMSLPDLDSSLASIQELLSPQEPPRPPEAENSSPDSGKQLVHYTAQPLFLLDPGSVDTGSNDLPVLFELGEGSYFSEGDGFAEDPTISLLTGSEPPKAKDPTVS
Transcription factor Sp1 (Homo sapiens), sequence (P08047 whole entry, looked up): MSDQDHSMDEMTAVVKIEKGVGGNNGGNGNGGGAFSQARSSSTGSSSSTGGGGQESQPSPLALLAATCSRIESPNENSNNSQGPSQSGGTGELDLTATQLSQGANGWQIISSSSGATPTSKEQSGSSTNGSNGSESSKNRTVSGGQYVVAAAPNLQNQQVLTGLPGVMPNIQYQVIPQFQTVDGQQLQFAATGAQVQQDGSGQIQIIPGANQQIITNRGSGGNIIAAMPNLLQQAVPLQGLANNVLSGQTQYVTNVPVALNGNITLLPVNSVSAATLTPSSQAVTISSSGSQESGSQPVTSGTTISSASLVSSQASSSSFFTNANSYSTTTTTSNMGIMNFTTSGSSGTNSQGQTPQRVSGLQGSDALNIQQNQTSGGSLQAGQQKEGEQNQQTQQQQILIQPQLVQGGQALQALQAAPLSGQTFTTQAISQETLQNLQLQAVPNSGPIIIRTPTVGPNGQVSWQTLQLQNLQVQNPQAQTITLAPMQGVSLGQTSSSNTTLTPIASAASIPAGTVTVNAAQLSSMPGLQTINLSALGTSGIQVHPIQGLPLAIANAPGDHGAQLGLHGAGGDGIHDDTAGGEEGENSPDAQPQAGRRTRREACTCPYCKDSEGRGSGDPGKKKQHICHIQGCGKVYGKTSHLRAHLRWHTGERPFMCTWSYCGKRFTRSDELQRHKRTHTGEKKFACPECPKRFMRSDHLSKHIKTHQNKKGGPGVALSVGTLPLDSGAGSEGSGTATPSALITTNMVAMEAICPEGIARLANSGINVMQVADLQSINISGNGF
Hypoxia-inducible factor 1-alpha (Homo sapiens), sequence (Q16665 whole entry, looked up): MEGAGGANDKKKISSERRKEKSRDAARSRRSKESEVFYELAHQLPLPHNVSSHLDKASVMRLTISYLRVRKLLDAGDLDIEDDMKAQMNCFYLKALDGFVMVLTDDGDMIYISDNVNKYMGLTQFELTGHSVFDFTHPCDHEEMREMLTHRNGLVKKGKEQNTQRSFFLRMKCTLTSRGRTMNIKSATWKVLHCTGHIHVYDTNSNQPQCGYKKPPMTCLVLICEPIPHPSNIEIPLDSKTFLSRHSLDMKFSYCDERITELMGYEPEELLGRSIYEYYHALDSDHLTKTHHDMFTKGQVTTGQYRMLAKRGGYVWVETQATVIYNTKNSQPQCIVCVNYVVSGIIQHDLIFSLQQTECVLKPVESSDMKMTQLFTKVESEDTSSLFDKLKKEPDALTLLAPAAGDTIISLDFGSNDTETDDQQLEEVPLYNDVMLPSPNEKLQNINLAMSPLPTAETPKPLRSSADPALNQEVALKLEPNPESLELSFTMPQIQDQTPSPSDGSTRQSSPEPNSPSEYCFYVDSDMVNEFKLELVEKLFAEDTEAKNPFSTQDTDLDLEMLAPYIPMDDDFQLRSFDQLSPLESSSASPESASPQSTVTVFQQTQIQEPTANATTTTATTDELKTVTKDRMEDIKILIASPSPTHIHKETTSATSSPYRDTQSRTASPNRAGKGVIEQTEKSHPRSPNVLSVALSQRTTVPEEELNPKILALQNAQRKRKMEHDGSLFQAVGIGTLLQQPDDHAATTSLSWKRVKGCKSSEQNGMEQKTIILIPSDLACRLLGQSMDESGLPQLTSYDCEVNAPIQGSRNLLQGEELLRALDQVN

In the case of `CCC(=O)OCCc1ccccc1`, the call in assay [1], in assay [2], in [3], in [4], in assay [5] and in assay [6] was inactive. For the same compound, the call in assay [7], in assay [8], in assay [9], in [10], in [11] and in assay [12] was inactive. Moreover, the compound was classed as inactive in [13], in assay [14], in assay [15], in assay [16], in [17] and in assay [18].
By AC50 is commonly meant the midpoint of the concentration-response curve, whichever way the signal moves. On to `O=C(Cl)C(F)(F)C(F)(F)C(F)(F)C(F)(F)C(F)(F)C(F)(F)C(F)(F)C(F)(F)F`, for which the compound was classed as inactive in assay [1], in assay [2], in [3], in assay [5], in assay [6] and in assay [7]. Moreover, the result in assay [11], in [15], in assay [16], in assay [17] and in assay [18] was inactive. The AC50 in assay [4] was 33.4 µM (active); in [9], 49.6 µM (active); in assay [10], 48 µM (active); in assay [12] it was 54.1 µM (active); in assay [13], 8.97 µM (active); in assay [14] it was 33.4 µM (active).
On to `O=S(=O)(OCC(F)F)C(F)(F)F`, for which the compound was classed as inactive in [1], in assay [2], in [3], in assay [4], in assay [5] and in [6]. Further, the result in assay [8], in assay [9], in [10], in [11], in assay [12] and in [13] was inactive. Also, the call in [14], in assay [19], in [15], in assay [16], in assay [20] and in assay [17] was inactive. Further, in assay [18], the call was inactive.

(Values after PubChem BioAssay (EPA / NIEHS).)
